# Test: differential killing of epithelial or mesenchymal cells, primary screen, imaging, PC-3E GFP, TEM4-18 mCherry, co-culture (AID 1345086);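 further: cells exposed to compound for 72 h before imaging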
# Details: imaging cell counts, measured here: epithelial PC-3E GFP cell survival, at 1 µM
row,Structure (SMILES),normalised cell number
1,COc1cc(O)c(C(C)=O)c(OC)c1,1.02
2,COc1c2ccoc2c(OC)c2oc(=O)ccc12,1.03
3,NC(Cn1ccc(=O)c(O)c1)C(=O)O (configuration not stated),0.94
4,N#Cc1ccc2c(c1)N(CCCN1CCC(O)CC1)c1ccccc1S2,0.87
5,Oc1cc(O)c2c(c1)O[C@H](c1cc(O)c(O)c(O)c1)[C@H](O)C2,0.76
6,O=c1[nH]c2cc(Cl)c(Cl)cc2[nH]c1=O,0.94
7,O=C(O)CCCCCCCCCCCCC1C=CCC1 (configuration not stated),1.02
8,CC(C)=CCc1c2c(c3occ(-c4ccc(O)c(O)c4)c(=O)c3c1O)C=CC(C)(C)O2,1.03
9,COc1ccc([C@H]2Oc3cc(OC)cc(OC)c3C[C@H]2O)cc1,1.04
10,COc1c(OC)c2occc2c2oc(=O)ccc12,1.12
11,NC1(C(=O)O)CCCC1,1.24
12,COc1ccc(C(=O)CC(=O)O)c2c1C=CC(C)(C)O2,0.98
13,COC1=CC(=O)C=C(OC)C1=O,0.92
14,CCOC(=O)[C@H](CCc1ccccc1)N[C@H](C)C(=O)N1C2CCCCC2C[C@H]1C(=O)O (some centres not stated),1.03
15,CON,1.15
16,COc1c2ccoc2nc2c(OC)c(OCC(O)C(C)(C)O)ccc12 (configuration not stated),1
17,C=NC(C(=O)NC1C(=O)N2C1SC(C)(C)C2C(=O)O)c1ccccc1 (configuration not stated),0.88
18,O=C1C=CC(=C(c2ccc(O)cc2)c2ccc(O)cc2)C=C1,1.03
19,COc1cc(OC)c2ccc(=O)oc2c1,0.96
20,O=C1c2ccc(O)c(O)c2C(=O)c2c(O)ccc(O)c21,0.82
21,COc1cc(C)c2c(=O)cc(-c3ccccc3)oc2c1,1.28
22,Cc1cc(=O)oc2c(O)c(O)ccc12,0.87

# — PubChem BioAssay
